Screening data as filed in PubChem BioAssay.
IDE inh: inhibitors of human insulin-degrading enzyme in cells. P14735. HEK cells, FAbetaB cleavage, fluorescence polarization. inhibition, % at 5.59 µM. hit rate 0.41% among 320,000;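 active = percent inhibition above the average of all tested compounds plus 3 SD, set per screening campaign, cut at about 16% in these data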;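 also: IDE supplied by intact live HEK cells; FP after avidin binding of uncleaved biotin substrate so inhibition keeps polarization high; 0% = DMSO wells and 100% = 60 µM reference IDE inhibitor Ii1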
Target sequence (P14735 whole entry, looked up): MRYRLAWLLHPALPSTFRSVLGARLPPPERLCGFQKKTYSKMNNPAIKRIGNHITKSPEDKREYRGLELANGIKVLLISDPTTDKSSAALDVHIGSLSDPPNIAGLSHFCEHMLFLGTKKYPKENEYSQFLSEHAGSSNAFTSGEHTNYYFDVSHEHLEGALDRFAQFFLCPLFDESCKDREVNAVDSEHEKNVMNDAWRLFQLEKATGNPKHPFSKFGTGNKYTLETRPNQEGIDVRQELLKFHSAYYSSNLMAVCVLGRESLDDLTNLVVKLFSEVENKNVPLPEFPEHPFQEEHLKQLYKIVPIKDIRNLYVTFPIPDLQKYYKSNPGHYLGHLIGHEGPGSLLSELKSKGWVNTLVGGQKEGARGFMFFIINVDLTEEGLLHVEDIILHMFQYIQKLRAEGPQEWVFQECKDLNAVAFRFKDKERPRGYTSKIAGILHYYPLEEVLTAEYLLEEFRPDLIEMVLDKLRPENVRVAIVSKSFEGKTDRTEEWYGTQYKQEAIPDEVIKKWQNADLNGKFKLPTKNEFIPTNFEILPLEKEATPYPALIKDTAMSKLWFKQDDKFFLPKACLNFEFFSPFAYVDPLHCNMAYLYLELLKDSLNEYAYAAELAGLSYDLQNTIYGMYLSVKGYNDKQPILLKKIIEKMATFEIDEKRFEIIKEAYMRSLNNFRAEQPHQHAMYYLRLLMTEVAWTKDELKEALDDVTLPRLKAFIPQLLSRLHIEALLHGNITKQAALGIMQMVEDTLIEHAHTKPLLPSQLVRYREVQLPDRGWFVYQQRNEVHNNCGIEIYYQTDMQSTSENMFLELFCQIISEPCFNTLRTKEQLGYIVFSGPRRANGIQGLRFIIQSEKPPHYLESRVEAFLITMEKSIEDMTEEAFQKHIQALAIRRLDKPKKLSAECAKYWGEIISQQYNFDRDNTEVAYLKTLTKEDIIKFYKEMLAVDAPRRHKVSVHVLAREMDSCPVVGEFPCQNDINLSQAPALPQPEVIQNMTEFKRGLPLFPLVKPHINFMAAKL
CRFBP-R2 agonist: agonists of human CRF-binding protein/CRF-R2 receptor complex | HEK293 CRF-R2/CRF-BP, calcium dye fluorescence (FLIPR); percent of saturating CRF peptide response | activation, % at 13.2 µM | hit rate 0.46% among 350,000;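 active = activation of at least 50%, plus an integration ratio under a set limit after plate pattern correction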;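 also: plate controls were neutral control wells without compound for no effect and CRF at EC100 for full effect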
CRFBP-R2 block: blocks CRF-induced signaling of the CRF-BP/CRF-R2 complex. HEK293 CRF-R2/CRF-BP, CRF-induced calcium fluorescence. inhibition, % at 11.8 µM. hit rate 0.59% among 350,000. AID 588475;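 active = inhibition of the ligand-induced calcium signal above about 50% at the single tested concentration, limit read from the data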
RTF Ca sens inh: cardiac RTF calcium desensitization; P19429+P45379; IANBD-labeled cardiac RTF, Ca2+ fluorescence; inhibition, % at 7.15 µM; hit rate 0.12% among 340,000; AID 493244;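 active = inhibition above the mean inhibition of all tested compounds plus 3 SD, cut at about 17% in these data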;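 also: assay run at fixed EC70 calcium of 1.6 mM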
RTF Ca sens act: increases calcium sensitivity of human cardiac regulated thin filaments; AID 493008; hit rate 0.24% among 340,000; IANBD-labeled TnC RTF fluorescence at EC20 calcium; 0% EC20 calcium, 100% full calcium; activation, % at 7.2 µM;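 active = activation above the mean over all tested compounds plus 3 SD, cut at about 30% in these data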;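 also: rise in fluorescence read as greater calcium sensitivity of cardiac thin filaments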
IDE cell activ: boosts human insulin-degrading enzyme activity in HEK cells; activation, % at 5.96 µM; hit rate 0.073% among 340,000; P14735; FAbeta-B cleavage, fluorescence polarization; 0% vehicle, 100% cell-free pure enzyme wells;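 active = activation above the mean of all tested compounds plus 3 SD, set per screening campaign, cut at about 17% in these data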
The depositor's hits bear a star. Shown are actives, neighbours in structure and some others; about 1.5% of the full set was active somewhere.

`CCOc1cc(C(c2c(C)[nH][nH]c2=O)c2c(C)[nH][nH]c2=O)ccc1OS(=O)(=O)c1ccccc1` gave IDE inh 2, CRFBP-R2 agonist -1, CRFBP-R2 block 7, RTF Ca sens inh -12, RTF Ca sens act 3 and IDE cell activ -2.
`COc1ccc(NC(=S)N2CCC(N(C)CCN3CCOCC3)CC2)cc1Cl` gave IDE inh 1, CRFBP-R2 agonist -8, CRFBP-R2 block 52*, RTF Ca sens inh -15, RTF Ca sens act 1 and IDE cell activ -1.
NC(=O)COC(=O)c1cccc(NS(=O)(=O)/C=C/c2ccccc2)c1 was read as IDE inh -3, CRFBP-R2 agonist -1, CRFBP-R2 block -5, RTF Ca sens inh -8, RTF Ca sens act -1 and IDE cell activ 1.
`CC1(C)CC(=O)C(C2C3=C(CC(C)(C)CC3=O)Oc3c(Br)cc(Br)cc32)=C(O)C1` (centres undefined) gave IDE inh 1, CRFBP-R2 agonist 82*, CRFBP-R2 block 47, RTF Ca sens inh -7, RTF Ca sens act -6 and IDE cell activ 0.
For CC1(c2ccc(OC(F)F)cc2)NC(=O)N(CC(=O)Nc2ccccc2)C1=O (centres undefined) the results were IDE inh -2, CRFBP-R2 agonist 76*, CRFBP-R2 block -34, RTF Ca sens inh -5, RTF Ca sens act 5 and IDE cell activ 1.
For O=C(NC(=S)Nc1ccc(N2CCCC2)cc1)c1ccc(F)cc1 the results were IDE inh -4, CRFBP-R2 agonist 2, CRFBP-R2 block -29, RTF Ca sens inh -1, RTF Ca sens act -6 and IDE cell activ 6.
Screening O=c1[nH]c2ccc(Cl)cc2[nH]1 returned CRFBP-R2 agonist 2, CRFBP-R2 block 109*, RTF Ca sens inh -3, RTF Ca sens act -2 and IDE cell activ 2.
For Nc1ccc(N=Nc2ccccc2)cc1[N+](=O)[O-] the results were CRFBP-R2 agonist 3, CRFBP-R2 block 63*, RTF Ca sens inh 1, RTF Ca sens act -1 and IDE cell activ 5.
Screening Cc1[nH]n(CCC#N)c(=O)c1CC(=O)N1CCN(c2ccccc2)CC1 returned IDE inh 3, CRFBP-R2 agonist 1, CRFBP-R2 block 60*, RTF Ca sens inh 5, RTF Ca sens act 2 and IDE cell activ 3.
Screening Brc1ccc(-c2noc3c2-c2nc(C4CCCCC4)sc2CC3)cc1 returned IDE inh 0, CRFBP-R2 agonist 2, CRFBP-R2 block -1, RTF Ca sens inh -13, RTF Ca sens act 8 and IDE cell activ -2.
Screening CC[C@@H](C)[C@H](CNC)NC[C@@H](Cc1cccc2ccccc12)NCCc1cccc(C(F)(F)F)c1 returned IDE inh 5, CRFBP-R2 agonist 26, CRFBP-R2 block -38, RTF Ca sens inh 9, RTF Ca sens act 0 and IDE cell activ 29*.
CC(C)(O)C#Cc1ccccc1C(=O)NC(CC(N)=O)C(=O)O (centres undefined) was read as IDE inh -3, CRFBP-R2 agonist 0, CRFBP-R2 block 3, RTF Ca sens inh -10, RTF Ca sens act 3 and IDE cell activ 18*.
O=C(C[C@H]1C/C=C\C[C@@H](Cc2ccc(F)cc2)C(=O)O[C@H](c2ccccc2)CNC1=O)NCCO was read as IDE inh 2, CRFBP-R2 agonist 1, CRFBP-R2 block 84*, RTF Ca sens inh 5, RTF Ca sens act 3 and IDE cell activ 5.
CN(C)c1ccc(C=NN2C(=O)CSC2=S)c(Cl)c1 was read as CRFBP-R2 agonist 50* and CRFBP-R2 block 40.
`Cc1onc(-c2c(F)cccc2Cl)c1C(=O)Nc1ccc(Cl)c(S(=O)(=O)N(C)C)c1` gave IDE inh -4, CRFBP-R2 agonist 1, CRFBP-R2 block -8, RTF Ca sens inh 0, RTF Ca sens act -5 and IDE cell activ -1.
O=[n+]1c2c(n([O-])c3cc(F)ccc31)CCCC2 was read as IDE inh -2, CRFBP-R2 agonist 2, CRFBP-R2 block -1, RTF Ca sens inh -1, RTF Ca sens act -1 and IDE cell activ 1.
For CCN1CCN(c2nc3ccccn3c(=O)c2C=O)CC1 the results were IDE inh 2, CRFBP-R2 agonist 6, CRFBP-R2 block -20, RTF Ca sens inh -10, RTF Ca sens act -2 and IDE cell activ 2.
Cc1cccc(NC(=O)C2CC3CCC2C3)c1C (centres undefined) was read as IDE inh -1, CRFBP-R2 agonist 1, CRFBP-R2 block -7, RTF Ca sens inh -8, RTF Ca sens act 5 and IDE cell activ 3.
For CC1(C)CSC(C)(C)C(=O)N1 the results were CRFBP-R2 agonist -3, CRFBP-R2 block 2, RTF Ca sens inh -1, RTF Ca sens act -1 and IDE cell activ -2.
`Cc1ccc(C(=O)OCC(=O)c2cc(C)n(CC3CCCO3)c2C)cc1` (centres undefined) gave IDE inh -7, CRFBP-R2 agonist 2, CRFBP-R2 block 79*, RTF Ca sens inh 12, RTF Ca sens act 0 and IDE cell activ 5.
Screening Nc1c(N(Cc2ccco2)C(=O)c2ccccc2F)c(=O)[nH]c(=O)n1Cc1ccccc1 returned CRFBP-R2 agonist 2, CRFBP-R2 block 10, RTF Ca sens inh -6, RTF Ca sens act 3 and IDE cell activ 0.
CC(C)(C)c1ccc(NC(=O)CN2C(=O)NC(C)(C3CC3)C2=O)cc1 (centres undefined) was read as IDE inh 1, CRFBP-R2 agonist 2, CRFBP-R2 block -20, RTF Ca sens inh -2, RTF Ca sens act 0 and IDE cell activ 1.
`CCN(C(=S)Nc1cccc2ccccc12)c1ccccc1` gave CRFBP-R2 agonist 1 and CRFBP-R2 block -35.
`O=C(Nc1ccccc1)c1ccccc1OCc1cccc([N+](=O)[O-])c1` gave IDE inh 9, CRFBP-R2 agonist 0, CRFBP-R2 block 53*, RTF Ca sens inh -9, RTF Ca sens act -3 and IDE cell activ 2.
For CC[C@@](C)(NS(=O)(=O)OCC(Cl)(Cl)Cl)c1ccccc1 the results were IDE inh 0, CRFBP-R2 agonist 0, CRFBP-R2 block -3, RTF Ca sens inh -6, RTF Ca sens act 5 and IDE cell activ 4.
`CC1CCN(c2ccc3c(c2)S(=O)(=O)c2ccccc2C3=O)CC1` gave IDE inh 12, CRFBP-R2 agonist 36, CRFBP-R2 block -25, RTF Ca sens inh -30, RTF Ca sens act 21 and IDE cell activ -7.
